Source: PubChem (several laboratories)
SENP8 block-1: blocks human SENP8 cleavage of Nedd8 substrate; recombinant SENP8, Nedd8 substrate fluorescence; Q96LD8; inhibition, % at 20 µM; 360,000 compounds, 0.64% hits; in the data active = inhibition mostly above about 40%, no sharp cut-off; inactive = mostly below about 27%
Target sequence (Q96LD8 whole entry, looked up): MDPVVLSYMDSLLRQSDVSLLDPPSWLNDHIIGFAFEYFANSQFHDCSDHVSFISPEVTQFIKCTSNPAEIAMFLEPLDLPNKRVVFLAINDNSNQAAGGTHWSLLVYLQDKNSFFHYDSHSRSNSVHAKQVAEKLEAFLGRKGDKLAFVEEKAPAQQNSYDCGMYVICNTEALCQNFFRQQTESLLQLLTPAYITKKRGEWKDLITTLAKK
HSP90 refold inh: HSP90 refolding inhibition in rabbit reticulocyte lysate. luciferase refolding luminescence, 3 h. 290,000 compounds, 0.91% hits. inhibition, % at 5.6 µM;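 active = inhibition above the screen-wide mean plus 3 SD, computed separately per campaign, cut at about 16% in these data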;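 also: inhibitors lower the luminescence because luciferase stays unfolded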
SENP7 inh: inhibitors of human SENP7 protease; AID 434973; 330,000 compounds, 1.5% hits; recombinant SENP7, Z-RLRGG-aminoluciferin luminescence, 40 min; inhibition, % at 5 µM; Q9BQF6;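 active = inhibition above about 50% at the single test dose, limit read from the data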
Target sequence (Q9BQF6 706-1050 limits assumed): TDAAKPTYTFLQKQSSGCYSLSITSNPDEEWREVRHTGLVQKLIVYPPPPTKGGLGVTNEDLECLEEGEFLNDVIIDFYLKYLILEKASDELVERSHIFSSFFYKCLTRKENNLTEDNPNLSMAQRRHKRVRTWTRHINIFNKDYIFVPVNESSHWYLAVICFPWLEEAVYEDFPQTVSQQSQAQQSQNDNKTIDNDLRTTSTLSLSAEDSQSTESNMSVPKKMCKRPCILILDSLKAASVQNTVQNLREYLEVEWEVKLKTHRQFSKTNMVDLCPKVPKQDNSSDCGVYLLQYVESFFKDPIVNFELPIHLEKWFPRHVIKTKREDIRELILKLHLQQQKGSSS
SENP8 block-2: blocks the human protease SENP8. purified SENP8, Z-RLRGG-aminoluciferin cleavage, luminescence. Q96LD8. inhibition, % at 10 µM. 330,000 compounds, 1.2% hits; in the data active = inhibition above about 50%
SENP6 inh: SENP6 protease inhibition. Q9GZR1. Recombinant SENP6 catalytic domain, aminoluciferin luminescence. inhibition, % at 10 µM. 330,000 compounds, 1.8% hits;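 active = inhibition above about 50% at the single tested dose, limit read from the data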
SENP8 conf: human SENP8 inhibition, confirmed; shares compounds with SENP7 inh; Recombinant SENP8, Z-RLRGG-aminoluciferin luminescence, 60 min; inhibition, % at 12.5 µM; 6,200 compounds, 40% hits; AID 488912;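 active = mean inhibition across replicates above about 50%, limit read from the data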
SENP6 confirm: confirmation of human SENP6 protease inhibitors. AID 488915. recombinant SENP6, Z-RLRGG-aminoluciferin luminescence. inhibition, % at 12.5 µM. 6,200 compounds, 58% hits. shares compounds with SENP7 inh
SENP7 confirm: confirmation of human SENP7 protease inhibitors | inhibition, % at 12.5 µM | shares compounds with SENP7 inh | recombinant SENP7, Z-RLRGG-aminoluciferin luminescence, 40 min | 6,200 compounds, 69% hits | AID 488917
Casp3 select: caspase-3 inhibition (SENP selectivity assay); shares compounds with SENP7 inh; purified caspase-3, Z-DEVD-aminoluciferin luminescence, 60 min; inhibition, % at 12.5 µM; 6,200 compounds, 60% hits; AID 488918;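 active = mean inhibition above about 50%, limit read from the data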
Luc interf: counter-screen for SENP inhibitors: luminescence interference | inhibition, % at 12.5 µM | AID 488919 | shares compounds with SENP7 inh | Pre-incubated SENP8/Z-RLRGG-aminoluciferin, luciferase luminescence interference | 6,200 compounds, 39% hits;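 active = mean inhibition above about 50% when retested at one dose, limit read from the data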
Each line names hits and unclear results; the compound was inactive in the other large screens (follow-up assays come after a bar, where shown). Hits are enriched below; roughly 2.7% of the tested compounds scored in any of these assays.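 The calls were made as follows, unless noted: active = mean inhibition above about 50% in the one-dose retest (limit read from the data); inactive = the rest.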

Cc1[nH]n(C2=NCCS2)c(=O)c1N=Nc1cccc(C(F)(F)F)c1	SENP6 inh 74 | SENP8 conf inactive | SENP6 confirm inactive | SENP7 confirm inactive | Casp3 select inactive | Luc interf inactive
O=C(Nc1nnc(C2CCCCC2)s1)c1ccc(Br)s1	none
CC1CCC(C(C)C)C(OC(=O)Cn2nnc3c(cnn3-c3ccccc3)c2=O)C1 (configuration not stated)	none
O=C(Nc1ccc2c(c1)OCCO2)c1cccc(Cl)c1	SENP7 inh 85, SENP8 block-2 77, SENP6 inh 87 | SENP8 conf inactive | SENP6 confirm 86 | SENP7 confirm 97 | Casp3 select 85 | Luc interf 86
O=c1c2ccccc2nc2n1CCN2	none
CC(C)(C)C(=O)OCc1nc(-c2ccc3c(c2)OCCO3)cs1	SENP7 inh 88, SENP8 block-2 86, SENP6 inh 89 | SENP8 conf 90 | SENP6 confirm 90 | SENP7 confirm 71 | Casp3 select 77 | Luc interf 59
Cn1c(=O)c2c(O)c(Cc3ccccc3)c(=O)[nH]c2n(C)c1=O	SENP6 inh 61 | SENP8 conf inactive | SENP6 confirm inactive | SENP7 confirm 66 | Casp3 select 64 | Luc interf inactive
O=C(c1ccccc1)c1ccc2cc(O)ccc2c1	SENP7 inh 96, SENP8 block-2 96, SENP6 inh 99 | SENP8 conf inactive | SENP6 confirm 99 | SENP7 confirm 102 | Casp3 select 92 | Luc interf 97
COCCN(C(=O)CSc1nnc(-c2cccc(F)c2)n1N)c1c(N)n(Cc2ccccc2)c(=O)[nH]c1=O	none (no result: HSP90 refold inh)
COc1ccc(C2=Nc3ccccc3OC2)cc1	SENP7 inh 56, SENP6 inh 71 | SENP8 conf 98 | SENP6 confirm 99 | SENP7 confirm 102 | Casp3 select 95 | Luc interf 90
O=C(Nc1ccc2c(c1)CCC2)Nc1ccccc1Cl	SENP7 inh 94.4, SENP8 block-2 91.2, SENP6 inh 94.6 | SENP8 conf inactive | SENP6 confirm 92.9 | SENP7 confirm 72.3 | Casp3 select 81.4 | Luc interf inactive
Clc1ccc(-c2nnc(C34CC5CC(CC(C5)C3)C4)o2)cn1	none
Cc1ccc(OCC(=O)Nc2cc(S(=O)(=O)N3CCOCC3)ccc2N2CCCC2)cc1	none (no result: HSP90 refold inh)
Cc1[nH][nH]c(=O)c1N=Nc1ccc(S(N)(=O)=O)cc1	none (no result: HSP90 refold inh)
Nc1cc(C(=O)OCC(=O)c2ccc(CC(=O)N3CCOCC3)s2)ccc1Cl	none (no result: HSP90 refold inh)
COC[C@@H]1CCCN1c1ccc2c(c1)O[C@@H](COCc1ccccc1)CN([C@@H](C)c1ccccc1)S2(=O)=O	none (no result: HSP90 refold inh, SENP7 inh, SENP8 block-2, SENP6 inh)
O=C(Nc1nnc(-c2ccccc2)s1)c1ccccc1O	SENP7 inh 63, SENP8 block-2 84, SENP6 inh 80 | SENP8 conf inactive | SENP6 confirm inactive | SENP7 confirm inactive | Casp3 select inactive | Luc interf inactive
CCOC(=O)CN1C(=O)S/C(=C/c2ccc3c(c2)n(C)c(=O)n3C)C1=O	none
COc1ccc(NS(=O)(=O)c2cc(N=Nc3c(O)[nH]c(=O)[nH]c3=O)ccc2OC)cc1Br	none (no result: HSP90 refold inh, SENP7 inh, SENP8 block-2, SENP6 inh)
Cc1cc(C)cc(N=c2c([N+](=O)[O-])nn(-c3ccc4c(c3)OCCO4)n2O)c1	none
O=C(Nc1ccc(-c2nc3ccccc3s2)c(OC(=O)c2ccccc2)c1)c1ccccc1	SENP7 inh 65 | SENP8 conf inactive | SENP6 confirm inactive | SENP7 confirm inactive | Casp3 select inactive | Luc interf inactive
Cc1cccc(NC(=O)CSc2ccc(-c3ccco3)nn2)c1C	none
COC(=O)c1ccc(-c2ccc(Cl)cc2)nc1C	SENP7 inh 76, SENP8 block-2 58, SENP6 inh 76 | SENP8 conf inactive | SENP6 confirm 64 | SENP7 confirm 90 | Casp3 select 52 | Luc interf inactive
CCCc1cc(C(=O)NNC(=S)Nc2cccc(C)c2)cs1	SENP7 inh 94, SENP8 block-2 80, SENP6 inh 79 | SENP8 conf inactive | SENP6 confirm inactive | SENP7 confirm inactive | Casp3 select inactive | Luc interf inactive
COCCSc1ccccc1C(=O)Nc1ccccc1C(C)C	none
COc1ccccc1NC(=S)NNC(=O)c1ccc(Cl)cc1Cl	SENP7 inh 54, SENP6 inh 72 | SENP8 conf inactive | SENP6 confirm inactive | SENP7 confirm inactive | Casp3 select inactive | Luc interf inactive
COc1ccc2c(=O)c(-c3ccc(OC)c(OC)c3)coc2c1	none
COc1ccc(CCN=Cc2c(C)[nH]n(-c3ccc([N+](=O)[O-])cc3)c2=O)cc1OC	none
Cn1c(SCc2ccc(C#N)cc2Cl)nc2ccccc21	SENP7 inh 80.0, SENP8 block-2 68.8, SENP6 inh 75.4 | SENP8 conf inactive | SENP6 confirm 75.9 | SENP7 confirm 56.7 | Casp3 select inactive | Luc interf inactive
O=C(Nc1ccc(F)c(Cl)c1)c1nsc(Cl)c1Cl	SENP7 inh 96, SENP8 block-2 91, SENP6 inh 93 | SENP8 conf 53 | SENP6 confirm 74 | SENP7 confirm 87 | Casp3 select 80 | Luc interf inactive
COc1cc2c(C#N)c(N3CCc4ccccc4C3)nc(N)c2c(N)n1	SENP8 block-2 80, SENP6 inh 83 | SENP8 conf inactive | SENP6 confirm inactive | SENP7 confirm inactive | Casp3 select inactive | Luc interf inactive
COc1ccc(CNC(=O)[C@H](Cc2ccccc2)NC(=O)C2CCNCC2)cc1	none
O=c1c2ccccc2nnn1COc1cccc(Cl)c1	SENP6 inh 57.5 | SENP8 conf inactive | SENP6 confirm 57.9 | SENP7 confirm inactive | Casp3 select inactive | Luc interf inactive
O=C(CSc1ncccc1-c1nc2ccccc2[nH]1)NC1CC1	none
Cc1ccccc1NC(=O)/C=C/c1cccs1	SENP7 inh 62.8 | SENP8 conf 51.7 | SENP6 confirm 51.1 | SENP7 confirm 85.5 | Casp3 select 79.5 | Luc interf 70.1
c1ccc(CC2CCN(C3=Nc4cccc5cccc3c45)CC2)cc1	SENP6 inh 73 | SENP8 conf inactive | SENP6 confirm inactive | SENP7 confirm inactive | Casp3 select inactive | Luc interf inactive
Cc1cc(C(=O)N/N=C2\CC(=O)c3ccccc32)c(C)n1-c1ccccc1	SENP8 block-2 54 | SENP8 conf inactive | SENP6 confirm inactive | SENP7 confirm inactive | Casp3 select inactive | Luc interf inactive
